# Only some compounds are listed: those with a hit (about 5.5% of all), similar ones and a draw of the others.
# CtBP-E1A blk: blocks the CtBP interaction with E1A; AlphaScreen GST-E1A/His-CtBP binding, 1536-well; hits give low values; activity change, % (no concentration beside the values); hit rate 0.49% among 340,000; in the data active = activity change below about -65%; inconclusive = mostly about -30% to -63%; also: % is scaled to controls: 0 for no effect and ±100 for the full control effect
#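 GST-E1A and His-tagged CtBP (125 nM each as 5X stock) were preincubated with pin-transferred compound for 2 h at 37 °C in the dark, then glutathione donor and nickel acceptor beads were added for 1 h before AlphaScreen reading.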
# Gal4-VP16 FLuc: Gal4-VP16 reporter inhibition counter-screen; Potency, µM (top dose mostly 53.6 µM), without a hit: at the highest dose activity, negative = inhibition, most hits filed as inhibitors; Drosophila S2 Gal4-VP16 UAS-luciferase, luminescence, 20 h; hit rate 3.5% among 310,000;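 also: Gal4-VP16 expression switched on by copper sulfate through the metallothionein promoter; potency is read from the fitted curve at half-maximal effect; % is scaled to controls: 0 for no effect and ±100 for the full control effect; nearly all actives have a fitted effect of over 50% in size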
# Six1-Eya2 blk: Six1/Eya2 interaction inhibition; activity change, % (test concentration not listed); hit rate 0.56% among 360,000; Q15475+O00167; AID 651725; AlphaScreen GST-Six1/His-Eya2 binding, biochemical; hits give low values; in the data active = activity change below about -65%; inconclusive = mostly about -30% to -63%; also: % is scaled to controls: 0 for no effect and ±100 for the full control effect
#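 Homogeneous AlphaScreen proximity assay pairing GST-Six1 with His-tagged Eya2 (added as 5X mix: 250 nM and 500 nM) in 50 mM Tris pH 8.0, 300 mM NaCl, 1 mM TCEP. Glutathione donor and nickel acceptor beads; 1 h, 37 °C, dark.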
# CBFb RUNX1 block: inhibitors of human CBF-beta and RUNX1 interaction; Q01196+Q13951; AlphaScreen CBFb-His/RUNX1-biotin binding, biochemical; Potency, µM (top dose mostly 59.8 µM), without a hit: at the top dose activity, negative = inhibition, hits mostly inhibitors; 230,000 tested, under 10 active; AID 1477; also: % of control where 0% means no effect
#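 CBF-beta (His) and RUNX1 (biotin), 30 nM each; 20 min preassociation; + compound, 15 min; + beads 50 ng each (Ni, streptavidin), 90 min; RT; AlphaScreen read.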
# RORg inh: blocks mouse ROR gamma transcriptional activity | AID 2551 | Potency, µM (top dose mostly 53.6 µM), inactives show top-dose activity change, negative = inhibition, usual class: inhibitors | Drosophila S2 Gal4-RORgamma UAS-luciferase reporter, 20 h | hit rate 5.4% among 310,000; also: potency is read from the fitted curve at half-maximal effect; % is scaled to controls: 0 for no effect and ±100 for the full control effect; nearly all actives have a fitted effect of over 60% in size
# Target sequence (P51450 whole entry, looked up, the tested form may be a part): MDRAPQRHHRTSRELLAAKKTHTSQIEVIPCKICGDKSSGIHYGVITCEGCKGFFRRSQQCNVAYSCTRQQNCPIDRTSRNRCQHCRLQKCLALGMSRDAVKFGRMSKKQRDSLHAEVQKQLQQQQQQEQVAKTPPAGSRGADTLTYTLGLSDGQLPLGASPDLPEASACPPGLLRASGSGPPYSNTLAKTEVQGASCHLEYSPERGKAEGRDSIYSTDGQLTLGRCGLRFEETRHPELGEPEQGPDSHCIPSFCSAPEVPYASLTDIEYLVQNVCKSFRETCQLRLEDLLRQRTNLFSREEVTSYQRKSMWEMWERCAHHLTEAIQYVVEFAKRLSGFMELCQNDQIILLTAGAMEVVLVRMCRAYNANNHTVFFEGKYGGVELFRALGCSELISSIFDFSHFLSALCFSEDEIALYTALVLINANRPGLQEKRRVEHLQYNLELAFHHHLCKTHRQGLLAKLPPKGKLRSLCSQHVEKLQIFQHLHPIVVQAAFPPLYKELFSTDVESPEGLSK
#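 Stable Schneider cell line, Gal4 DNA-binding domain fused to ROR gamma, UAS-luciferase. Cmpd 1 hr RT → CuSO4 700 uM final → 20 hr RT → luciferase reagent 10 min → luminescence.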
# MBNL1 CUG block: inhibitors of human MBNL1 binding to CUG repeat RNA | hit rate 0.036% among 280,000 | TR-FRET MBNL1-His/biotin-(CUG)12 binding, 665/545 ratio | Potency, µM (highest dose often 57.5 µM), inactives show top-dose activity change, negative = inhibition, hits mostly inhibitors | Q9NR56; active = well fitted inhibition curve with a large enough effect in the signal ratio, with a control signal flat, not every such curve was filed as active; inconclusive = small, poorly fitted or top-dose-only effect, or effect the other way, or a change in a side signal; inactive = no such curve, though single readings can be large or run the other way; the % refers to the signal ratio; also: potency is read from the fitted curve at half-maximal effect; % is scaled to controls: 0 for no effect and ±100 for the full control effect
#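 His-tagged MBNL1 binding to biotinylated (CUG)12 RNA was measured by TR-FRET using terbium anti-His antibody (0.055 ng/ul final) and streptavidin-XL665 (5 nM final). Compounds were titrated 92 nM to 58 uM; 60 min at room temperature.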
# * = called active by the depositor; ? = inconclusive; nt = no result given. Unless noted, calls follow the shape of the dose curve; as a rule, active = well fitted curve in the direction sought with a large enough effect; inconclusive = small, poorly fitted or top-dose-only effect, or another doubt; inactive = no such curve, though single readings can be large; an effect the other way counts as inactive or inconclusive.
SMILES,CtBP-E1A blk,Gal4-VP16 FLuc,Six1-Eya2 blk,CBFb RUNX1 block,RORg inh,MBNL1 CUG block
CCCCCCCCCn1ccc(=N)cc1,8,1.6µM*,14,7%,?,-5%
O=C(c1cccc(F)c1)N1CCC2(CC1)CCN(c1cccc(-c3ccccc3)c1)CC2,nt,-1%,nt,nt,18%,nt
O=C(O)c1ccccc1NC(=O)C(c1ccccc1)c1ccccc1,-26,nt,-13,nt,nt,nt
CN(CC(=O)Nc1ccc2c(c1)OCCO2)Cc1nc2ccccc2c(=O)[nH]1,-6,nt,-8,nt,nt,nt
COc1ccc(C(=O)/C(=C/c2cccs2)c2nc3ccccc3o2)cc1,-14,?,-17,-5%,3.2µM*,-1%
O=C(Nc1ccc(Oc2ccc(NC(=O)Nc3ccccc3Cl)cc2)cc1)Nc1ccccc1Cl,0,?,0,30%,2.5µM*,0%
O=C(N/N=C(\c1ccccc1)c1cccnc1)c1cccc(F)c1,-3,nt,-80*,nt,0.13µM*,34%
CC(=O)NCCn1c(SCC#N)nc2ccccc2c1=O,2,4%,4,4%,0.22µM*,-10%
S=c1nc(-c2ccccc2)[nH]c2ccccc12,1,7.1µM*,-7,-4%,0.79µM*,13%
COC(=O)c1sc(NC(=S)NC(=O)c2cccc(Br)c2)nc1C,nt,?,-5,nt,?,15%
COc1cccc(O)c1CN1CCC(C(=O)Nc2ccc(-c3cccc(C)c3)cc2)CC1,-9,14µM*,-12,nt,10µM*,1%
O=C(O)COc1ccc(/C=C/C(=O)c2ccc3ccccc3c2)cc1,14,?,4,nt,1.6µM*,?
O=C(Nc1nnc(-c2ccc3c(c2)CCCC3)o1)c1ccccc1Cl,-13,0.79µM*,-8,-13%,1.3µM*,8%
O=C(N/N=C/c1cc(Br)c(Br)o1)c1ccc2c(c1)OCCO2,-4,-3%,-28,?,7%,nt
O=C(/C=C/c1ccccc1)NC(=S)Nc1ccc(N2CCOCC2)cc1,-3,3.2µM*,-1,-9%,1µM*,5%
CC(=O)NC(c1ccccc1)c1cc([N+](=O)[O-])c2cccnc2c1O (stereo unspecified),-91*,-28%,-94*,6%,7.9µM*,9%
CC(C)c1ccccc1NC(=S)N1CCN(Cc2ccc3c(c2)OCO3)CC1,1,?,11,5%,11µM*,-2%
COc1ccc(-c2cc(C(=O)O)c(C)o2)cc1OC,4,0.89µM*,-2,4%,?,3%
COc1ccc(C(=O)Nc2ccccc2SCc2cc(=O)n3nc(C)sc3n2)cc1OC,1,-2%,0,nt,1%,-5%
CNC(=O)C[C@@H](N)C(=O)N[C@@H](C(=O)N[C@@H]1C(=O)N2[C@@H]1SC(C)(C)[C@@H]2C(=O)O)c1ccc(O)cc1,nt,3%,nt,nt,1%,nt
COc1ccc(C2c3ccc4ccccc4c3Oc3ncn(CCCO)c(=N)c32)cc1 (stereo unspecified),-17,-26%,2,-4%,4µM*,-11%
Cc1[nH]n(C(N)=S)c(=O)c1N=Nc1cccc([N+](=O)[O-])c1C,nt,nt,-1,nt,nt,4%
CCOCCCn1c(=S)[nH]c2cc(C(=O)N3CCOCC3)ccc2c1=O,-6,-5%,3,0%,-9%,-2%
CCOc1ccc(CC2S/C(=N/c3ccccn3)NC2=O)cc1 (stereo unspecified),4,5µM*,1,8%,3.2µM*,7%
Cc1cc(C(=O)Nc2c(F)cc(F)cc2Br)c(C)o1,-13,10µM*,-10,5%,?,-1%
SMILES,CtBP-E1A blk,Gal4-VP16 FLuc,Six1-Eya2 blk,CBFb RUNX1 block,RORg inh,MBNL1 CUG block
Cc1ccc(C2(CCNCc3ccc(N(C)C)cc3)CCOC(C(C)C)C2)cc1 (stereo unspecified),?,2%,?,-18%,?,-6%
O=C1c2c(O)cc(O)cc2O[C@H](c2ccc(O)c(O)c2)C1O (stereo partly specified),nt,-3%,nt,-14%,-2%,nt
O=C(CC(SCc1ccco1)c1ccc(O)cc1)c1cccs1 (stereo unspecified),-6,-14%,-14,-5%,0.89µM*,2%
N/C(=N\c1nc2ccccc2o1)NC(=O)c1ccccc1,5,-25%,3,0%,7.1µM*,-7%
Cc1ccc(S(=O)(=O)N2C[C@H]3[C@H]4C(=O)N(C)C(=O)[C@H]4CC(=O)[C@H]3[C@@H]2c2ccccc2Cl)cc1,6,nt,4,nt,nt,nt
CC(CCN1CCOCC1)c1ccccc1 (stereo unspecified),8,1%,3,nt,15%,6%
CC(=O)Nc1ccc(S(=O)(=O)Nc2ccc3c(c2)C(=O)OC3)cc1,nt,11µM*,nt,18%,?,-1%
CCOC(=O)CC[C@H](NC(=O)Cn1cc(C)c(=O)[nH]c1=O)C(=O)OCC,2,nt,5,nt,nt,nt
CCC(C)[C@H](NC(=O)OC(C)(C)C)C(=O)N/N=C/c1cccc2nccnc12 (stereo partly specified),-27,0%,-16,-1%,-9%,?
CCc1ccccc1NC(=O)CSc1nc2n[nH]c(C)c2c(=N)n1-c1cccc(OC)c1,-70*,-2%,?,-2%,?,-13%
Cc1c(CC(=O)NCCCCCC(=O)O)c(=O)oc2cc3c(cc12)CCC(C)(C)O3,6,0%,1,nt,14%,7%
Cc1ccc(N=Cc2cc(Cc3ccccc3Cl)cc([N+](=O)[O-])c2O)c(O)c1,-6,4.5µM*,-10,?,6.3µM*,-6%
Cc1nc2ccccc2nc1N1CCCCC1,7,16%,16,5%,19%,1%
O=C(c1cccs1)c1no[n+]([O-])c1C(=O)c1cccs1,2,11µM*,0,-12%,11µM*,-1%
CC(NCC(=O)Nc1ccccc1C(=O)NC1CC1)c1ccco1 (stereo unspecified),9,nt,-5,nt,nt,nt
NC(c1csc(Nc2ccccn2)n1)c1ccccc1Cl (stereo unspecified),-91*,nt,-79*,nt,nt,nt
COC(=O)c1sc2cc(C(F)(F)F)cnc2c1-c1cccnc1,-15,-9%,-72*,9%,-18%,24%
Cc1cccc(-n2cc(-c3ccccc3)c3c(NN4CCOCC4)ncnc32)c1,-4,?,0,-20%,6.3µM*,13%

# From PubChem
